# Targets with a hit are over-represented here; the source holds about 7,900 in all. About 0.6% of all pairs of compound and target were hits. Unmarked numbers belong to inactive results.
# What was measured:
# Experiment in all cases: log2 fold change, soluble protein after heating vs DMSO (PISA); higher = thermal stabilisation; K562 cells, 10 uM, 30 min; active = over 0.2 and 3.5 SD of the protein, either way, in both replicates (recomputed)
# [1] = compound: NC(=O)Nc1cc(-c2cccc(F)c2)sc1C(=O)N[C@H]1CCCNC1
# Method in brief: (§1)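 Soluble protein was defined as the supernatant after 21,000xg for 90 min. It came from K562 cells at 2×10^6 cells/mL given 10 μM compound for 30 min, heated in aliquots for 3 min across 48°C-58°C, pooled, and extracted in PBS with 0.5% NP-40 at 4°C, and was quantified by TMTpro 16plex LC-MS/MS with equalised channel sums. Thermal stability against control samples, from duplicates, is reported as log2 fold change.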
# [2] = compound: NC(=O)c1cnc(N[C@@H]2CCCC[C@@H]2N)nc1Nc1cccc(-n2nccn2)c1
# Method in brief: as §1
# [3] = compound: NC1(c2ccc(-c3nc4ccn5c(=O)[nH]nc5c4cc3-c3ccccc3)cc2)CCC1
# Method in brief: as §1
# [4] = compound: NCC(=O)Nc1ccc(-n2nc(C(F)(F)F)cc2-c2ccc3c(ccc4ccccc43)c2)cc1
# Method in brief: as §1
# entinostat = compound: Nc1ccccc1NC(=O)c1ccc(CNC(=O)OCc2cccnc2)cc1 [entinostat]
# Method in brief: as §1
# vorinostat = compound: O=C(CCCCCCC(=O)Nc1ccccc1)NO [vorinostat]
# Method in brief: as §1
# citarinostat = compound: O=C(CCCCCCNC(=O)c1cnc(N(c2ccccc2)c2ccccc2Cl)nc1)NO [citarinostat]
# Method in brief: as §1
# silmitasertib = compound: O=C(O)c1ccc2c(c1)nc(Nc1cccc(Cl)c1)c1ccncc12 [silmitasertib]
# Method in brief: as §1
# [5] = compound: O=C1NC(=O)C(c2cnc3ccccn23)=C1c1cn2c3c(cc(F)cc13)CN(C(=O)N1CCCCC1)CC2
# Method in brief: as §1
# [6] = compound: c1cc(OCCN2CCCCC2)cc(-c2n[nH]c3ccc(-c4nnc[nH]4)cc23)c1
# Method in brief: as §1
# UniProt Q13428, sequence (Q13428 whole entry, looked up): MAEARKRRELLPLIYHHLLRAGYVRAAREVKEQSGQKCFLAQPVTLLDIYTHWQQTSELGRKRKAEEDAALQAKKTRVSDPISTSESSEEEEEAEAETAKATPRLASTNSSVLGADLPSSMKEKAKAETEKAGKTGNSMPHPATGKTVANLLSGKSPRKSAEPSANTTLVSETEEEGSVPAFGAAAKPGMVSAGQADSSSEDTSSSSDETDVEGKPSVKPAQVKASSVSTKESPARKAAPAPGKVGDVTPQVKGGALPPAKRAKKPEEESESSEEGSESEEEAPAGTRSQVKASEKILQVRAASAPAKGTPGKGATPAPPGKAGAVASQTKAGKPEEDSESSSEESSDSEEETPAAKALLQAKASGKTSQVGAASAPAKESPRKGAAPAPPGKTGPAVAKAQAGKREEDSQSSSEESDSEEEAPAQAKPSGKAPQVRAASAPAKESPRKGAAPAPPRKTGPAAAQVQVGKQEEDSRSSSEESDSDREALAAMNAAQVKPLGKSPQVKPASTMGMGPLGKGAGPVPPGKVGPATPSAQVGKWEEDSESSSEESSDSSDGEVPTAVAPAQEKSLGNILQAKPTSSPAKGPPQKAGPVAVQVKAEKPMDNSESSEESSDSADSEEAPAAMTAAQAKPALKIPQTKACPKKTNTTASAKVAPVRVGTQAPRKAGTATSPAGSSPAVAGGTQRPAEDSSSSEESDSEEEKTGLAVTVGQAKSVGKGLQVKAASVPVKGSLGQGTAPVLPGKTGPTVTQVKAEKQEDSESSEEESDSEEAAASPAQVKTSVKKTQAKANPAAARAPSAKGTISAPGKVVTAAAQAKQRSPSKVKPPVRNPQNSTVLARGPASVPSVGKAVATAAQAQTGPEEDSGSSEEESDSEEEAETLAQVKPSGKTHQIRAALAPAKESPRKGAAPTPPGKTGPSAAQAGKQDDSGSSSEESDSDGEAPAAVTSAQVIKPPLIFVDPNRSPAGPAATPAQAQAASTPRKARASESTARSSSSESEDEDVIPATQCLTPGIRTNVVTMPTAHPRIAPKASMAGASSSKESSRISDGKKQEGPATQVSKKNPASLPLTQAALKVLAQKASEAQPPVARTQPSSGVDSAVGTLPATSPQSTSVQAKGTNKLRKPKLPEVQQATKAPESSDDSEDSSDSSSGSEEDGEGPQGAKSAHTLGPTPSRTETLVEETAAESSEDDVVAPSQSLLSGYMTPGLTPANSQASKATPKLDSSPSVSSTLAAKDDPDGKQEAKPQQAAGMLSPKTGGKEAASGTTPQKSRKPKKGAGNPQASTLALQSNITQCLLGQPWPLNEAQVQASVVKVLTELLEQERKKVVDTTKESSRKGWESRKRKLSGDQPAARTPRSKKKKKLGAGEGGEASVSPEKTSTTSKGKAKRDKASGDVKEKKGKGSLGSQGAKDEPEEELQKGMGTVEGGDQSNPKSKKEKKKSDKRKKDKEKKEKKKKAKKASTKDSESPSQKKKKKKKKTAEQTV
# UniProt Q12824, sequence (Q12824 whole entry, looked up): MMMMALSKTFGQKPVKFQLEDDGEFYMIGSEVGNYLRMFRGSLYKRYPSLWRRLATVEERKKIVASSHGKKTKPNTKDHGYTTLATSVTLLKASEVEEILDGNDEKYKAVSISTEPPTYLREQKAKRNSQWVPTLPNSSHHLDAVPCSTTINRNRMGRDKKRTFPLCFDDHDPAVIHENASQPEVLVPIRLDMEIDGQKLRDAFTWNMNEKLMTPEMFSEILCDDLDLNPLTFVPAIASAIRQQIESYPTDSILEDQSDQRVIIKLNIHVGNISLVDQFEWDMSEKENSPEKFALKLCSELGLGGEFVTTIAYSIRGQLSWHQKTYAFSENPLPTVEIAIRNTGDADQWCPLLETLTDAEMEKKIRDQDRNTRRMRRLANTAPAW
# UniProt Q6PCB7, sequence (Q6PCB7 whole entry, looked up): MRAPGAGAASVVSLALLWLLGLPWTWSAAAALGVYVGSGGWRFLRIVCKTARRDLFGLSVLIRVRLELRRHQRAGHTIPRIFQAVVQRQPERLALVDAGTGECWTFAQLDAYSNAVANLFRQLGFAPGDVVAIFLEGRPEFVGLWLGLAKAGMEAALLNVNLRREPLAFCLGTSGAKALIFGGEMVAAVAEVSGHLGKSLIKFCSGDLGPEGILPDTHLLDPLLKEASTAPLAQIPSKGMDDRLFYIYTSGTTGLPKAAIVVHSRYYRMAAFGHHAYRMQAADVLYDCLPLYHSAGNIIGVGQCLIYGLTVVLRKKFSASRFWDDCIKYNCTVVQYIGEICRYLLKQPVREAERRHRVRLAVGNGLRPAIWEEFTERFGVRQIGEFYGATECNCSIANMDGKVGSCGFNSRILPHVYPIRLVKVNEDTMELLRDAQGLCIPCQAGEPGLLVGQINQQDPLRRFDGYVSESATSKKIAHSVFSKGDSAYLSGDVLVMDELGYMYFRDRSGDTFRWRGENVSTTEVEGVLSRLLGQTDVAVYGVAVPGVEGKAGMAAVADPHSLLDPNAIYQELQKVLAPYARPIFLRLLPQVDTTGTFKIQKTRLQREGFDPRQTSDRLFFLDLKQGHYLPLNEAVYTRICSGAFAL
# UniProt Q9Y6J9, sequence (Q9Y6J9 whole entry, looked up): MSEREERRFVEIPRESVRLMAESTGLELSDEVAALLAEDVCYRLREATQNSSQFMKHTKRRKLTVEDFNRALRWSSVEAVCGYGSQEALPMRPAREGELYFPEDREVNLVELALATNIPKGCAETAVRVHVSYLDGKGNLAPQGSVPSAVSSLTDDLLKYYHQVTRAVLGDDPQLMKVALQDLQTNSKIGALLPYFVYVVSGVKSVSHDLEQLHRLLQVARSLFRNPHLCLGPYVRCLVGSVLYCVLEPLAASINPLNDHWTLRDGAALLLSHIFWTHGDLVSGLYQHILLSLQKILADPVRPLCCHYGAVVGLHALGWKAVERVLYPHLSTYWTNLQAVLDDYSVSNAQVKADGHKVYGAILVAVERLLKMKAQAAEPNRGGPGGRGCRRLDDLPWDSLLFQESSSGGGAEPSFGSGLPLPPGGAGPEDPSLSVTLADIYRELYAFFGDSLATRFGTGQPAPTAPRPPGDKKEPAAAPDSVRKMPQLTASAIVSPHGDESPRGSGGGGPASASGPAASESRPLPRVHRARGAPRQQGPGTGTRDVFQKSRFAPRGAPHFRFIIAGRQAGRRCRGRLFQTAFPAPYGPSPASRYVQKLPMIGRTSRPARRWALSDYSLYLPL
# UniProt Q9C0B7, sequence (Q9C0B7 whole entry, looked up): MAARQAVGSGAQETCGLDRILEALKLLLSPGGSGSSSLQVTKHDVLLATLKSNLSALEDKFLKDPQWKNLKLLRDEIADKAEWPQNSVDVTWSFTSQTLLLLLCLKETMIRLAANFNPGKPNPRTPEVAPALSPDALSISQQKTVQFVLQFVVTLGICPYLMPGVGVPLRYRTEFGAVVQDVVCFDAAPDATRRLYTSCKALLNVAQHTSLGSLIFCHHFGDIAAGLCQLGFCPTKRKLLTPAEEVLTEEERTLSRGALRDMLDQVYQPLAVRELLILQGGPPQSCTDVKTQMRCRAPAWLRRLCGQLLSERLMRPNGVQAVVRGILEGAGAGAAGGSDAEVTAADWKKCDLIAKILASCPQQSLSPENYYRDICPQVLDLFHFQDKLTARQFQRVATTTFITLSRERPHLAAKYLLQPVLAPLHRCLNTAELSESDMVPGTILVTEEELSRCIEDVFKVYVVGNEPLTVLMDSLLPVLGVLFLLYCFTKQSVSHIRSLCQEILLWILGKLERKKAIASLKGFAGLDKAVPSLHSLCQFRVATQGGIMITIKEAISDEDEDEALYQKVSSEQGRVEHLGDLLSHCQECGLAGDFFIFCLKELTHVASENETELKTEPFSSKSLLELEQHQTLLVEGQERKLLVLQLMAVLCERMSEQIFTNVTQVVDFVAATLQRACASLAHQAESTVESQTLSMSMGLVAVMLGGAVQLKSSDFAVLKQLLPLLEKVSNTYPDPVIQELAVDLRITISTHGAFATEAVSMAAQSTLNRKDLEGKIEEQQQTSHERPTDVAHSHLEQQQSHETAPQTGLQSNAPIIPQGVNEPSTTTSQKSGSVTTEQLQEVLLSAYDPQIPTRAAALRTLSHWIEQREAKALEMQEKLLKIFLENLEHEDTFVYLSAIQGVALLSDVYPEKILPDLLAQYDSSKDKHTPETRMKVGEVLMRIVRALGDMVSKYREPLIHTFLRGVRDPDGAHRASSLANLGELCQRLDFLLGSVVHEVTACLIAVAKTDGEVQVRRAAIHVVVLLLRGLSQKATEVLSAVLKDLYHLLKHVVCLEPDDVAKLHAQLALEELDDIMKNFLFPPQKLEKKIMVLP
# UniProt Q14849, sequence (Q14849 whole entry, looked up): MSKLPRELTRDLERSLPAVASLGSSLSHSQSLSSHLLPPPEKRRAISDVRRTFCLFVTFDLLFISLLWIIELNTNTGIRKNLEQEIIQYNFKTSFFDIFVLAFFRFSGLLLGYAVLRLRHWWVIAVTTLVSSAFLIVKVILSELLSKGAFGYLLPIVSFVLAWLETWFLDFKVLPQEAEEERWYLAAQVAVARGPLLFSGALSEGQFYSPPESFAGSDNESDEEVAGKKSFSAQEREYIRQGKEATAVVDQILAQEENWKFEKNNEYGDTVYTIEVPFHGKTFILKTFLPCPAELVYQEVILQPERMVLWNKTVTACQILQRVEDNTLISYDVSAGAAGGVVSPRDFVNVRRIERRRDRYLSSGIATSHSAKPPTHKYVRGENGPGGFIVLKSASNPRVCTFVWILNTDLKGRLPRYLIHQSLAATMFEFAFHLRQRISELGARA
# UniProt P78383, sequence (P78383 whole entry, looked up): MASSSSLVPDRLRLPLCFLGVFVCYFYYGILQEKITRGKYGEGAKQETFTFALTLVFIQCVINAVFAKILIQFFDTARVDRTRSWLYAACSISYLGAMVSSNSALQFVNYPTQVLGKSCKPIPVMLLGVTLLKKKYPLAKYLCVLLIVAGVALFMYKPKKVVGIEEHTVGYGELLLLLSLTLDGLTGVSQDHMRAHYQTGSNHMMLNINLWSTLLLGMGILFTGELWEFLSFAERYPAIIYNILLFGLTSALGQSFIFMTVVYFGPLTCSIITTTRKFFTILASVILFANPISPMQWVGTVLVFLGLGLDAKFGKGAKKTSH
Target,log2 fold change [1],log2 fold change [2],log2 fold change [3],log2 fold change [4],log2 fold change (entinostat),log2 fold change (vorinostat),log2 fold change (citarinostat),log2 fold change (silmitasertib),log2 fold change [5],log2 fold change [6]
TBC1D20 isoform 3 (UniProt Q96BZ9),-0.062,0.052,0.027,-0.08,0.026,0.033,0.293,0.03,-0.007,0.03
STARD3 (UniProt Q14849),0.014,0.079,-0.236,-0.073,0.004,-0.021,,0.053,-0.003,
TBC1D15 isoform 3 (UniProt Q8TC07),-0.013,-0.086,-0.202,-0.033,0.118,0.101,0.036,0.071,-0.008,-0.059
SUGP1 (UniProt Q8IWZ8),0,-0.05,-0.073,-0.071,0.054,0.077,0.074,0.101,-0.065,0.045
SLC35A1 (UniProt P78382),-0.05,-0.015,-0.069,0.1,-0.065,,0.047,0.021,0.028,-0.106
SLC29A3 (UniProt Q9BZD2),-0.098,-0.124,-0.304,0.04,-0.022,,-0.123,0.047,0.142,-0.033
SPTBN4 (UniProt Q9H254),0,-0.09,-0.095,0.033,0.014,0.026,0.05,0.062,0.129,-0.013
SNRK (UniProt Q9NRH2),-0.19,,,,-0.046,,0.26,,,0.325
TATDN2 (UniProt Q93075),-0.115,0.003,,-0.126,0.009,0.004,-0.52 (active),,0.067,0.06
SMPD4 isoform 2 (UniProt Q9NXE4),,-0.1,0.014,-0.03,,0.216,,-0.058,,
TCOF1 isoform 6 (UniProt Q13428),0.281,,-0.07,0.077,0.23,,0.18,0.028,,-0.042
SRCAP (UniProt Q6ZRS2),-0.079,,0.001,-0.041,0.077,-0.039,0.014,-0.022,,0.001
TEX30 (UniProt Q5JUR7),,-0.101,-0.097,-0.1,,0.121,,0.073,-0.04,
TM7SF2 (UniProt O76062),0.057,,,-0.276,0.119,,,,,
TCOF1 isoform 3 (UniProt Q13428),0.283,,,,0.008,0.205,0.105,,0.067,-0.146
TC2N (UniProt Q8N9U0),,0.015,-0.067,-0.13,,,,-0.186,,
SMARCB1 (UniProt Q12824),-0.023,,,-0.261,-0.005,-0.158,-0.171,,,-0.103
SPIRE1 (UniProt Q08AE8),,-0.025,0.063,-0.04,,-0.035,0.022,-0.008,0.224,0.023
SLC9A6 isoform 3 (UniProt Q92581),,0.009,,,,,-0.066,,,0.172
TANGO6 (UniProt Q9C0B7),-0.007,-0.002,-0.167,,0.035,,-0.071,0.084,0.017,-0.089
TAF6L (UniProt Q9Y6J9),-0.038,-0.067,-0.061,,0.033,0.248,,0.303,,
TM7SF3 (UniProt Q9NS93),0.091,0.048,-0.359 (active),,0.076,,0.179,0.066,,0.084
SLC27A1 (UniProt Q6PCB7),0.026,-0.012,-0.016,0.038,-0.013,,,-0.039,0.014,

Target,log2 fold change [1],log2 fold change [2],log2 fold change [3],log2 fold change [4],log2 fold change (entinostat),log2 fold change (vorinostat),log2 fold change (citarinostat),log2 fold change (silmitasertib),log2 fold change [5],log2 fold change [6]
TBC1D2 (UniProt Q9BYX2),,-0.078,-0.181,,,-0.022,-0.026,0.26,0.058,-0.202
SPAG9 isoform 4 (UniProt O60271),-0.101,-0.164,-0.09,-0.199,0.034,,-0.048,0.014,,-0.017
SLC35B4 (UniProt Q969S0),-0.006,-0.052,-0.094,-0.072,-0.002,,-0.009,-0.034,-0.069,-0.06
SUPT5H isoform 2 (UniProt O00267),,,,-0.046,,,,,,
SSBP4 (UniProt Q9BWG4),0.177,0.041,-0.024,,-0.084,-0.107,0.018,-0.008,,-0.093
SREBF1 isoform 4 (UniProt P36956),,,-0.565 (active),,,,0.095,0.01,0.057,0.007
SLC39A1 (UniProt Q9NY26),,,,,,0.181,,,,
THAP9 (UniProt Q9H5L6),,0.021,0.024,,,,,0.049,,
SLC46A1 (UniProt Q96NT5),,-0.143,,0.137,,-0.005,-0.061,,,0.01
SLC35B1 isoform 2 (UniProt P78383),-0.054,,-0.029,-0.057,0.041,,-0.052,0.261,0.138,-0.327
SOX5 (UniProt P35711),0.035,-0.064,-0.015,0.03,-0.129,,,0.018,,
SRFBP1 (UniProt Q8NEF9),0.038,0.198,0.211,,-0.071,0.009,0,0.054,0.122,0.116
SP2 (UniProt Q02086),0.164,-0.144,,,-0.018,,-0.063,,,-0.293
SSBP4 (UniProt U3KPY3),,,-0.014,0.016,,,,0.133,,
SSB (UniProt E7ERC4),,,-0.168,-0.065,,-0.176,,0.022,,
TAOK2 (UniProt Q9UL54),,,-0.01,,,0.081,0.056,-0.009,0.184,0.12
SNX2 isoform 2 (UniProt O60749),0.043,-0.004,,-0.264,0.088,,0.065,,-0.183,-0.1
SLC8B1 (UniProt Q6J4K2),,-0.078,,0.034,,-0.031,,,,
TBP (UniProt P20226),,0.095,0.015,0.033,,,0.013,0.183,-0.025,-0.041
TENT5C (UniProt Q5VWP2),-0.095,,0.006,-0.32,0.035,-0.104,0.144,-0.038,,-0.133
TMBIM6 isoform 2 (UniProt P55061),0.027,-0.119,0.189,-0.015,0.044,,0.05,-0.206,-0.089,-0.067
SYK (UniProt P43405),,,,-0.029,,,-0.029,,0.075,-0.123

# Reference: the supplement of paper PMC10849652
